From PubChem BioAssay AID2289 (National Center for Advancing Translational Sciences (NCATS), 2010) come the findings set out here.

The campaign covered roughly 340,000 compounds. About 3,300 (0.97%) were called active. About 9% were inconclusive and are not listed. Calls come from the whole dose curve; as a rule, active = well fitted inhibition curve with a large enough effect; inconclusive = small, poorly fitted or top-dose-only effect, or effect the other way; inactive = flat fitted curve, though single readings scatter. This is one part of the list.
Potency is the fitted concentration of half-maximal effect.

This assay can be described thus: qHTS Assay for Modulators of miRNAs and/or Inhibitors of miR-21. Note: nearly all actives have a fitted effect of over 55% in size. The conditions noted are these: HeLa miR-21-FLuc reporter, luciferase luminescence, 48 h; actives lower the signal. In outline: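 Using DMEM plus 10% FBS, HeLa miR-21-FLuc cells are incubated with test compounds (final up to about 40uM) for 48 hours; firefly luciferase signal is then imaged following reagent-mediated lysis.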
For `CC1CCCN(c2nc3ccsc3c(=O)s2)C1` (stereo not given), the Potency was 8.26 µM (active).
The figure for `Cc1nc(SCc2ccccc2)nc2c1CCC2` is 5.85 µM (active); for `CSCc1ccc(C(=O)Nc2ccc(C(N)=O)cc2)cc1` it is 1.65 µM (active).
On to `Cc1cc(C(=O)CSc2ccc(F)cc2)cc(C)c1O`, for which the Potency is 9.27 µM (active).
As for `O=C(Nc1ccccc1)c1ccc(-c2ccccc2)s1`, the Potency was 1.85 µM (active).
The figure for `COc1ccc(NC(=O)CSc2ccccc2)c([N+](=O)[O-])c1` is 7.36 µM (active); for `COc1ccc(NC(=O)c2ccco2)c([N+](=O)[O-])c1` it is 7.36 µM (active); for `CN1CCN(c2ccc(NC(=O)c3sc4ccccc4c3Cl)cc2)CC1` it is 1.17 µM (active).
Take `COc1ccc(C2CC(C)(c3ccc(OC)cc3)Nc3ccccc3N2)cc1` (stereo not given): the Potency is 7.36 µM (active).
Regarding `CC1Oc2ccccc2N(CC(=O)NCc2ccccc2)C1=O` (stereo not given), the Potency is 9.27 µM (active).
As for `COCc1ccc(C(=O)N(C)CC2CCCN(CCc3ccc(OC)cc3)C2)o1` (stereo not given), the Potency was 11.7 µM (active).
As to `CNC(=O)/C(C#N)=C/c1ccc(-c2ccc(Cl)cc2)o1`, the Potency was 4.14 µM (active).
Turning to `Oc1cccc(Nc2nc(O)c(/C=C3\C=Nc4ccccc43)s2)c1`, the Potency was 8.26 µM (active).
With `CNc1ccccc1C(=O)OCC(=O)c1ccccc1`, the Potency was 16.5 µM (active).
Regarding `Cc1ccc(OCCn2c(=O)n(C)c3ccccc32)cc1`, the Potency was 7.36 µM (active).
In the case of `Cn1ncc2c(Nc3ccc4ccccc4c3)ncnc21`, the Potency was 4.65 µM (active).
With `COc1ccc(NC(=S)Nc2cc(C)ccn2)c(OC)c1`, the Potency is 1.65 µM (active).
With `Cn1c(SCc2c(F)cccc2Cl)nnc1-c1cccs1`, the Potency was 6.56 µM (active).
As for `Cc1cc2cc(C=C(C#N)C#N)c(Cl)nc2cc1C`, the Potency was 7.36 µM (active).
Take `CCc1ccc(C(=O)Nc2ccc3nc(C)ccc3c2)cc1`: the Potency is 3.29 µM (active).
For the compound `C=CCN1N=C(/C=C/c2ccc(OC)cc2)CCC1=O`, the Potency is 14.7 µM (active).
Under `Nc1c(C(=O)N/N=C/c2ccccc2)cnn1-c1ccccc1` stands 1.47 µM (active); under `Cc1cc(C)cc(C(=O)NC(=S)Nc2ccc3c(c2)OCCO3)c1`, 7.36 µM (active); under `CC(C)(C)c1ccc(/C=C/C(=O)N2CCOCC2)cc1`, 6.56 µM (active).
Under `CCc1nonc1NC(=O)c1oc2cc(C)c(C)cc2c1C` stands 5.85 µM (active); under `c1ccc(Cn2nc(-c3ccccc3)nc2-c2ccccc2)cc1`, 16.5 µM (active).
In the case of `CCOC(=O)c1c(C)[nH]c(N=Nc2ccc(C)cc2C)c1C`, the Potency is 10.4 µM (active).
Turning to `c1csc(-c2nc3ccccc3s2)c1`, the Potency was 5.85 µM (active).
For `O=C(O)c1cc(N/N=C/c2ccc(-c3ccc(F)cc3)o2)ccc1Cl`, the Potency was 16.5 µM (active).
The figure for `COCCCNc1oc(/C=C/c2ccccc2)nc1C#N` is 0.464 µM (active); for `COC(=O)c1c(C)[nH]c(C(=O)OCc2ccc(F)cc2)c1C` it is 2.07 µM (active); for `O=C(/C=C/c1nc2ccccc2s1)N1CCCCCC1` it is 2.07 µM (active).
As for `CC(C)(C)C(=O)c1cnc(Nc2ccccc2)s1`, the Potency is 2.33 µM (active).
Turning to `CCCC(=O)Nc1cc2nn(-c3ccccc3)nc2cc1C`, the Potency is 0.369 µM (active).
Turning to `Nc1nc2ccc(-c3nc4ccccc4o3)cc2s1`, the Potency was 0.927 µM (active).
For the compound `O=C(Nc1ccc([N+](=O)[O-])cc1)c1ccccc1F`, the Potency was 4.14 µM (active).
`CCN(C(=O)c1cc2c(=O)n3ccccc3nc2n1C)C1CCCCC1`: the Potency is 11.7 µM (active).
As to `COc1ccccc1-c1nn2c(-c3ccco3)nnc2s1`, the Potency is 4.65 µM (active).
Regarding `CC(C)c1ccc(NC(=O)Cn2ncc3ccccc32)cc1`, the Potency is 7.36 µM (active).
Consider `Nc1nc(CSC(=S)N2CCCCC2)nc(Nc2ccccc2)n1`, for which the Potency is 11.7 µM (active).
For the compound `Nc1nc2ccc(NC(=O)c3ccco3)cc2s1`, the Potency was 7.36 µM (active).
In the case of `CCN=C1S/C(=C\c2sccc2C)C(=O)N1CC`, the Potency is 16.5 µM (active).
With `Nc1cc(N)nc(SCCOc2ccccc2F)n1`, the Potency was 14.7 µM (active).
Turning to `CC1CCN(C(=O)c2cc(-c3ccco3)on2)CC1`, the Potency was 3.69 µM (active).
The figure for `Nc1c(Cl)cc2c(c1Oc1ccccc1)C(=O)c1ccccc1C2=O` is 4.14 µM (active); for `N/C(=N\OC(=O)c1ccc(Cl)cc1)c1cccnc1` it is 2.61 µM (active); for `Brc1c(CSc2nc3ccccc3s2)nc2ncccn12` it is 3.29 µM (active).
Regarding `C=CCN=c1scc(C)n1/N=C/c1ccc(O)c(O)c1`, the Potency was 11.7 µM (active).
Take `CCCc1cc(C(=O)Nc2cc(C)ccc2O)no1`: the Potency is 3.69 µM (active).
`O=C(N/N=C/C=C/c1ccccc1)c1cccs1`: the Potency was 7.36 µM (active).
As for `Cc1cc(/C(N)=N/OC(=O)c2ccc(Cl)cc2)no1`, the Potency is 1.47 µM (active).
On to `CC(C)CC(=O)Nc1ccc2nn(-c3ccccc3)nc2c1`, for which the Potency is 0.656 µM (active).
In the case of `COc1cc(SC)ccc1C(=O)NCC1CCCCC1`, the Potency is 10.4 µM (active).
Under `Cc1occc1C(=O)N/N=C/c1ccc(Br)s1` stands 6.56 µM (active); under `Cc1ccc(C(=O)NCCc2c[nH]c3ccccc23)s1`, 5.21 µM (active).
In the case of `CC1CCCCN1C(=O)c1cc2c(=O)n3ccccc3nc2s1` (stereo not given), the Potency is 16.5 µM (active).
As to `CCOC(=O)c1ccc(NC(=O)C(CC)Sc2nc3ncccc3o2)cc1` (stereo not given), the Potency is 4.65 µM (active).
Under `CC(O)c1ccc(OCCN(C)c2ccccn2)cc1` (stereo not given) stands 16.5 µM (active); under `Nc1nn2cc(-c3ccccc3)nc2c2ccccc12`, 0.521 µM (active).
The figure for `CC(C)C1COC(c2cccc3ccccc23)=N1` (stereo not given) is 6.56 µM (active).
Under `CCCOc1ccc(-c2nc(N3CCN(C)CC3)c3ccccc3n2)cc1` stands 2.93 µM (active); under `COc1ccccc1NC(CC(=O)c1ccccc1)C(=O)OCC(=O)c1ccc(C)cc1` (stereo not given), 1.47 µM (active).
On to `Cc1nc(-c2nc(-c3c(C(=O)NN)noc3C)cs2)cs1`, for which the Potency was 4.14 µM (active).
The figure for `COc1cccc(-c2ccc3c(N)c(C(=O)Nc4cc(F)ccc4F)sc3n2)c1` is 11.7 µM (active).
Under `CCOC(=O)c1sc2nc(-c3ccccc3)ccc2c1N` stands 0.0927 µM (active); under `Cc1nc2ccc(NC(=O)c3ccco3)cc2s1`, 7.36 µM (active).
As to `Cc1sc(NC(=O)c2ccccc2)c(C#N)c1-c1ccccc1`, the Potency was 0.826 µM (active).
Turning to `Cc1ccc(-c2noc(-c3ccccc3F)n2)cc1`, the Potency was 1.47 µM (active).
`CCOc1ncccc1C(=O)OCC(=O)c1cc(C)n(Cc2ccco2)c1C`: the Potency is 2.07 µM (active).
Regarding `Cc1nc(NC(=O)/C=C/c2ccccc2)sc1C(=O)N(C)C`, the Potency was 13.1 µM (active).
Under `CC(C)c1cc(C(N)=O)c(NC(=O)c2cccc(COc3ccc(Cl)cc3)c2)s1` stands 0.585 µM (active); under `Clc1ccc(COc2ccccc2-c2ccnc3ncnn23)cc1`, 13.1 µM (active).
Under `CC(OC(=O)CNC(=O)c1ccccc1F)C(=O)Nc1nc(-c2ccccc2)cs1` (stereo not given) stands 4.65 µM (active).
The figure for `O=C(Nc1cccc(Cl)c1)OCc1ccccn1` is 6.56 µM (active).
In the case of `CC1CCC/C(=C\Nc2ccc(O)cc2)C1=O` (stereo not given), the Potency was 10.4 µM (active).
For `Cc1ccc(-c2nnc(/C=C/c3ccccc3)o2)cc1`, the Potency was 0.329 µM (active).
Turning to `COc1ccc(-c2cc(=NC(CC(C)C)C(=O)O)c3cc(C)ccc3o2)cc1` (stereo not given), the Potency is 0.369 µM (active).
Under `O=C(NNc1nc2cc3c(cc2s1)OCCO3)c1ccccc1` stands 14.7 µM (active).
Turning to `Cc1ccc(NC(=O)c2sc3nc(N)c(C#N)cc3c2N)cc1`, the Potency was 5.85 µM (active).
`Cc1nc2ccccc2nc1N/N=C/c1ccc(O)cc1`: the Potency is 18.5 µM (active).
Regarding `Cc1nc(Cl)cc(N/N=C/c2ccc(O)cc2)n1`, the Potency is 18.5 µM (active).
Consider `Cc1ccsc1C(=O)Nc1ccc(OCc2ccccc2)cc1`, for which the Potency is 1.65 µM (active).
Under `CC1CN(C(=O)N2CCC(C(=O)NCc3cccs3)CC2)c2ccccc2O1` (stereo not given) stands 1.47 µM (active); under `CCOc1ccc(NC(=O)NC2CCCCCCC2)cc1`, 2.93 µM (active); under `O=C(O)c1cnn(-c2nc(-c3ccc(Cl)c(Cl)c3)cs2)c1C(F)(F)F`, 5.21 µM (active).
With `COc1c(O)cc2oc(-c3ccc(O)c(O)c3)cc(=O)c2c1O`, the Potency was 5.21 µM (active).
Consider `O=C(O)c1cccc(NC(=S)N/N=C/c2ccccc2OCc2ccc(Br)cc2)c1`, for which the Potency was 11.7 µM (active).
Under `COc1ccc(/C=C2\Cc3ccccc3C2=O)cc1OC` stands 14.7 µM (active); under `COC(=O)c1ccc(NC(=S)Nc2ccccn2)cc1`, 2.07 µM (active); under `COc1ccccc1C1N=C(c2ccccc2C)NO1` (stereo not given), 7.36 µM (active).
Consider `Cc1cccc(C(=O)Nc2ccc3c(c2)ncn3C)c1`, for which the Potency was 1.47 µM (active).
Under `COc1ccc(/C=N/N=C2/SCC(=O)N2Cc2ccccc2)cc1` stands 2.07 µM (active).
For `Cc1ccc(-c2nc3c4ccccc4[nH]c(=O)n3n2)cc1`, the Potency was 1.65 µM (active).
In the case of `COc1cc(OC)c(NC(=O)CCCn2nc(C)c3sc4ccccc4c3c2=O)cc1Cl`, the Potency is 11.7 µM (active).
As for `CCCCOc1ccc2c(c1)C(=O)c1cc(O)ccc1-2`, the Potency is 5.85 µM (active).
On to `COc1ccc(Nc2nc(N)nc(CSc3nnc(C)s3)n2)cc1`, for which the Potency is 18.5 µM (active).
On to `O=c1[nH]c2ccccc2c2cn(-c3ccccc3)nc12`, for which the Potency was 4.65 µM (active).
The figure for `Cc1cc2ncn(C(=O)N3CCC(C)CC3)c2cc1C` is 10.4 µM (active); for `Cc1ccc(-c2nc3ccccn3c2Nc2ccc3c(c2)OCCO3)s1` it is 1.85 µM (active).
Regarding `c1ccc2nc(-c3ccc(-n4ccnc4)cc3)ccc2c1`, the Potency was 0.826 µM (active).
Under `CCCSc1nnc(Nc2ccccc2C)s1` stands 5.85 µM (active); under `COc1cc2c(cc1OC)CN(c1ccc(F)cc1[N+](=O)[O-])CC2`, 13.1 µM (active).
The figure for `COc1ccc(NC(=O)c2noc3c2CCCC3)cc1Cl` is 0.369 µM (active); for `CCCCNc1nc(N)nc(-c2cc(Cl)ccc2O)n1` it is 0.927 µM (active); for `O=C1C(C=NCCN2CCOCC2)=C(O)c2ccccc21` it is 8.26 µM (active).
